PLK1 PBD block: inhibitors of human PLK1 polo-box domain binding; P53350; Plk1 PBD binding of FITC phosphopeptide, fluorescence polarization; Potency, µM, for the others: max response, negative = inhibition, most hits filed as inhibitors; 360,000 tested, 2.8% active; further: potency means the concentration at half of the fitted maximal effect; series mostly up to about 57 µM; on the % scale 0 is the no-effect control and ±100 the full control effect; nearly all actives have a fitted effect of over 65% in size
VDR inhibitor: inhibitors of human vitamin D receptor; P11473; VDR-SRC2-3 peptide fluorescence polarization, 2 h; Potency, µM, for inactives: max response, negative = inhibition, usual class: inhibitors; 400,000 tested, 0.93% active; AID 504847; further: potency means the concentration at half of the fitted maximal effect; on the % scale 0 is the no-effect control and ±100 the full control effect
Target sequence (P11473 whole entry, looked up): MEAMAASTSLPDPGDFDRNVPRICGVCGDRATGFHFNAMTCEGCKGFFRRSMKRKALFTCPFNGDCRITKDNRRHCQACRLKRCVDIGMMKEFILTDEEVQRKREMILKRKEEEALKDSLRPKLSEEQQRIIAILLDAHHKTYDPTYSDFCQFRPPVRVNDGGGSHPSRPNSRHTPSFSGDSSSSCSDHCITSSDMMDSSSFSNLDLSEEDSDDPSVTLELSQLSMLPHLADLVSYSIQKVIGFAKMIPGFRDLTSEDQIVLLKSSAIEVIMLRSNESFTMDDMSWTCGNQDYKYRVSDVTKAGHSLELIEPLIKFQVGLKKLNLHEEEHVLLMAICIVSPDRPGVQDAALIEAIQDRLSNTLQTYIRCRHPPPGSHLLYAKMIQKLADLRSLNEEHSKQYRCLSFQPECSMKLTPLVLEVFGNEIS
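VDR–SRC2-3 interaction, FP format. Cmpds 23 nl via pintool, brief spin, 2 h ambient incubation.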
Sfp inh: blocks B. subtilis Sfp PPTase activity; AID 1490; 310,000 tested, 3.5% active; Biochemical Sfp PPTase activity, qHTS; Potency, µM, inactives show largest response in the series, negative = inhibition, hits mostly inhibitors;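 further: the enzyme is Sfp with the accession as filed and its product quenches rhodamine fluorescence; potency means the concentration at half of the fitted maximal effect; 0% = enzyme reaction without inhibitor and -100% = no enzyme wells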
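Reaction rates are the 30-min fluorescence difference (ex 525, em 598 nm) in wells containing 15 nM Sfp, 5 uM rhodamine-CoA and 12.5 uM BHQ-2-YbbR at pH 7.6 with 10 mM MgCl2.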
12-LOX inh: blocks human arachidonate 12S-lipoxygenase; purified 12hLO, xylenol orange hydroperoxide absorbance; P18054; 580,000 tested, 1.1% active; Potency, µM (doses to about 108 µM), inactives show at the highest dose activity change, negative = inhibition, usual class: inhibitors; further: potency means the concentration at half of the fitted maximal effect; on the % scale 0 is the no-effect control and ±100 the full control effect
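Hydroperoxide product was detected by ferrous iron/xylenol orange as the 573 to 405 nm absorbance ratio. Arachidonic acid at 40 uM (final) was turned over for 30 min at room temperature by 150 nM human 12hLO, pH 7.0 Hepes buffer, after 15 min compound preincubation.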
Sfp PPTase conf: Sfp phosphopantetheinyl transferase inhibition, confirmation; AID 2701; shares compounds with Sfp inh; Sfp PPTase enzymatic assay, qHTS titration; 380 tested, 79% active; Potency, µM (highest dose often 114 µM), without a hit: top-dose activity change, negative = inhibition, usual class: inhibitors;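 further: potency means the concentration at half of the fitted maximal effect; plate controls were uninhibited Sfp reaction for no effect and no enzyme control for full effect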
Target sequence (Q9F4F7 whole entry, looked up): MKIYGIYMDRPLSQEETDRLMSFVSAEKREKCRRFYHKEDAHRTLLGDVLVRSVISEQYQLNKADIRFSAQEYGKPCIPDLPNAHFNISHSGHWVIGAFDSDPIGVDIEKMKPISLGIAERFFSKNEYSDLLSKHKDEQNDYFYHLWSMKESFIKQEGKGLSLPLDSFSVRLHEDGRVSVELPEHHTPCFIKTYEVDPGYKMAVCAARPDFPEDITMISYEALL
Sfp gel assay: Inhibits Bacillus subtilis Sfp phosphopantetheinyl transferase; shares compounds with Sfp inh; purified Sfp, gel-based phosphopantetheinylation read-out; Potency, µM, hits mostly inhibitors; 210 tested, 20% active; AID 2707;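 active means potency below 100 µM; inconclusive means dose-dependent response but potency above 100 µM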;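 further: band intensities scaled against SCH202676 control wells before curve fitting; potency is an IC50 for inhibitors of Sfp transfer activity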
USP1-UAF1 confirm: blocks human USP1/UAF1 cleavage of Ub-Rhodamine; shares compounds with VDR inhibitor; Potency, µM (top dose mostly 56.8 µM), for the others: at the highest dose activity change, negative = inhibition, hits mostly inhibitors; 50 tested, 50% active; AID 540327; Ub-Rhodamine cleavage, fluorescence kinetic read
VDR confirm: confirmation of human vitamin D receptor inhibitors | 840 tested, 89% active | AID 602199 | Potency, µM, most hits filed as inhibitors | VDR-coactivator inhibition assay, qHTS confirmation | shares compounds with VDR inhibitor; further: potency means the concentration at half of the fitted maximal effect
VDR FP: confirmation of human VDR-coactivator binding inhibitors, fluorescein label. shares compounds with VDR inhibitor. Potency, µM (doses to about 57.1 µM), without a hit: top-dose activity change, negative = inhibition, actives largely listed as inhibitors. VDR-coactivator binding, fluorescein fluorescence polarization. 840 tested, 48% active; further: potency means the concentration at half of the fitted maximal effect
VDR bla: confirmation of human vitamin D receptor inhibitors in reporter cells; Potency, µM (titrated, usually from 46.1 µM), without a hit: at the top dose activity change, negative = inhibition, actives largely listed as inhibitors; VDR beta-lactamase reporter cells, FRET ratio; cells co-treated with VDR agonist LG190178; 840 tested, 23% active; shares compounds with VDR inhibitor; further: potency means the concentration at half of the fitted maximal effect; on the % scale 0 is the no-effect control and ±100 the full control effect
VDR viability: counter-screen for vitamin D receptor inhibitors: cytotoxicity; shares compounds with VDR inhibitor; cytotoxicity counter-screen, cell viability, qHTS; Potency, µM (series often up to 48.3 µM), for the others: top-dose activity change, negative = cytotoxicity, usual class: cytotoxic; 840 tested, 18% active; AID 602204;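 further: potency means the concentration at half of the fitted maximal effect; plate controls were DMSO for no effect and high-concentration cycloheximide for full effect; nearly all actives have a fitted effect of over 75% in size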
TbPYK inh: Trypanosoma brucei pyruvate kinase inhibition, cherry-pick confirmation; shares compounds with PLK1 PBD block; recombinant TbPYK, Kinase-Glo ATP luminescence; Potency, µM (top dose mostly 76.9 µM), inactives show at the highest dose activity change, negative = inhibition, actives largely listed as inhibitors; 890 tested, 67% active; AID 720569; further: potency means the concentration at half of the fitted maximal effect; on the % scale 0 is the no-effect control and ±100 the full control effect; nearly all actives have a fitted effect of over 70% in size
TbPYK ADP-Glo: inhibits T. brucei pyruvate kinase in orthogonal ADP-Glo assay; shares compounds with PLK1 PBD block; recombinant TbPYK, ADP-Glo luminescence, 60 min; Potency, µM (titrated, usually from 76.9 µM), inactives show top-dose activity change, negative = inhibition, hits mostly inhibitors; 890 tested, 62% active; further: potency means the concentration at half of the fitted maximal effect; on the % scale 0 is the no-effect control and ±100 the full control effect; nearly all actives have a fitted effect of over 75% in size
An asterisk follows results filed as active; u = inconclusive; x = no result shown; ! = a repeat was not active; [ ] = dose if it differs, or a comment. An excerpt weighted towards active compounds, which were near 4.2% of everything screened. Unless noted, the call rests on the fitted dose curve; in most records, active means well fitted curve in the direction sought with a large enough effect; inconclusive means small, poorly fitted or top-dose-only effect, or another doubt; inactive means no such curve, though single readings can be large; an effect the other way counts as inactive or inconclusive.

SMILES | PLK1 PBD block | VDR inhibitor | Sfp inh | 12-LOX inh | VDR confirm | VDR FP | VDR bla | VDR viability | others
CC1COC2=C1C(=O)C(=O)c1c2ccc2c1CCCC2(C)C (configuration not stated) | x | 7.08µM* | u | x | u | 14.1µM* | -10.1% | 7.2%
Cc1ccc(-n2c(/C=C/c3ccccn3)nc3ccccc3c2=O)cc1 | -0.7% | -8.4% | 0.9% | 4.9% | x | x | x | x
c1ccc2c(CCN3CCCCC3)c[nH]c2c1 | -29.1% | x | x | 0.6% | x | x | x | x
C[C@]12CC[C@@H]3c4cc(O)c(O)cc4CC[C@H]3[C@@H]1CC[C@@H]2O | 21.2µM* | -16.9% | 3.98µM* | 7.94µM* | x | x | x | x | Sfp PPTase conf=21µM*;Sfp gel assay=6.17µM*;TbPYK inh=2.24µM*;TbPYK ADP-Glo=3.55µM*
C=CCN1C(=O)/C(=C/c2ccc(Br)s2)C(=O)NC1=S | 1.34µM* | 20µM* | 39.8µM* | 5.62µM* | 4.23* | 39.0% | u | -27.6%
Cc1ccc(OCC(=O)N2CCN(Cc3cccnc3)CC2)cc1 | -0.9% | 9.0% | u | -30.7% | x | x | x | x
CC(=O)N1CCN(c2ccc([N+](=O)[O-])cc2C=C2C(=O)NC(=O)NC2=O)CC1 | u | 5.6% | -11.7% | -12.4% | x | x | x | x
COc1ccc(CCNCc2ccc3c(c2)n(C)c(=O)n3C)cc1 | x | -6.3% | x | -9.8% | x | x | x | x
CCC(C)N1C(=O)/C(=C\c2ccc(N3CCCCCC3)cc2)C(=O)NC1=S (configuration not stated) | u | -7.7% | u | u | x | x | x | x
O=C(/C=C/c1ccc2c(c1)OCO2)c1c(O)n(CCC2=CCCCC2)c(=O)[nH]c1=O | u | u | -2.7% | -25.9% | 5.62* | u | 20.6µM* | -5.3%
C=CCN1CC[C@]23c4c5ccc(O)c4OC2C(O)C=CC3[C@H]1C5 (some centres not stated) | -5.0% | -7.3% | x | -1.6% | x | x | x | x
O=C1NC(=S)NC(=O)C1=Cc1ccc(OCC(=O)N2CCCC2)cc1 | 15µM* | 44.7µM* | 20µM* | u | 13.4* | 14.1µM* | 20.8% | 12.5%
COc1ccc(-c2c(C)c3cc(OC(=O)N(C)C)ccc3oc2=O)cc1 | x | x | x | -12.8% | x | x | x | x
Cn1cc(-c2cnc3[nH]cc(CC(=O)N4CCN(Cc5ccccc5)CC4)c3c2)cn1 | x | x | x | -0.8%[176 µM] | x | x | x | x
COc1ccc(NC(=O)NC[C@H]2C[C@@H]3CCN2C[C@@H]3c2cc(-c3ccccc3)nn2C)cc1 | x | x | x | -14.2% | x | x | x | x
CN1C(=O)C(=Cc2ccccc2Oc2ccc(Cl)cc2)C(=O)N(C)C1=O | 4.74µM* | 28.2µM* | u | u | 16.8* | 17.8µM* | 18.3% | -3.0%
CN(C)Cc1cn(C[C@H]2C[C@@H]3CCN2C[C@@H]3C(=O)Nc2ccccc2)nn1 | x | x | x | 30.4%[176 µM] | x | x | x | x
COc1ccc2c(c1O)-c1c(OC)c(OC)cc3c1[C@@H](C2)N(C)CC3 | x | x | -41.5% | x | x | x | x | x
O=C1NC(=O)N(CCc2ccc(F)cc2)C(=O)/C1=C\C=C\c1ccccc1 | u | u | -6.9% | u | x | x | x | x
C[C@]12CC[C@@H]3c4ccc(O)c(O)c4CC[C@H]3[C@@H]1CC[C@@H]2O | u | -15.3% | 3.16µM* | 5.01µM* | x | x | x | x | Sfp PPTase conf=6.63µM*;Sfp gel assay=2.06µM*;TbPYK inh=10µM*;TbPYK ADP-Glo=10µM*
CCOC(=O)c1c(NS(=O)(=O)c2ccccc2)n(CCCOC)c2nc3ccccc3nc12 | -24.9% | u | 11.3% | u | 2.51* | 2.24µM* | -8.2% | 24.0%
Cc1ccccc1N1C(=O)NC(=O)/C(=C\c2cnn(-c3ccccc3)c2)C1=O | 4.74µM* | 50.1µM* | 25.1µM* | u | 10.6* | u | -4.0% | 3.9%
COC(=O)[C@H]1[C@H]2C[C@@H]3c4[nH]c5cc(OC)ccc5c4CCN3C[C@H]2C[C@@H](OC(=O)/C=C/c2cc(OC)c(OC)c(OC)c2)[C@@H]1OC | 6.7% | 35.6% | x | -21.0% | x | x | x | x
O=c1[nH]c2ccccc2n1C1CCN(CCCC(c2ccc(F)cc2)c2ccc(F)cc2)CC1 | -7.3% | u | 44.7µM*! | u | x | x | x | x | Sfp PPTase conf=41.8µM*;Sfp gel assay=u;USP1-UAF1 confirm=u
C/C(=C\c1ccc(N(C)C)cc1)[N+](=O)[O-] | u | 20µM* | -7.1% | 6.8% | 6.7* | u | -134.3% | u
SMILES | PLK1 PBD block | VDR inhibitor | Sfp inh | 12-LOX inh | VDR confirm | VDR FP | VDR bla | VDR viability | others
C[C@H]1COC2=C1C(=O)C(=O)c1c2ccc2c1CCCC2(C)C | 26.7µM* | 11.2µM* | -1.6% | u | 20* | 25.1µM* | -2.8% | 9.3%
O=C1C(=O)c2ccccc2-c2ccccc21 | -20.0% | 10µM* | -15.7% | -21.9% | 5.97* | 3.16µM* | 3.66µM* | 1.78µM*
CCCCn1c(O)c(C(=O)/C=C/c2ccc3c(c2)OCO3)c(=O)[nH]c1=O | -16.4% | u | -3.1% | -0.7% | 10.6* | u | u | 17.8%
CCOP(=O)(c1ccccc1)c1nc(-c2ccc(F)cc2)oc1N1CCCCC1 (configuration not stated) | -8.3% | -1.4% | u | u | x | x | x | x
O=c1[nH]c2ccccc2n1C1CCN(C(c2cc3ccccc3o2)c2nnnn2-c2ccc3c(c2)OCCO3)CC1 (configuration not stated) | -5.1% | x | x | u | x | x | x | x
CN1C(=O)/C(=C/c2ccc(Cl)s2)C(=O)NC1=S | 1.5µM* | 20µM* | 12.6µM* | 4.47µM* | 6.7* | u | u | -11.3%
CCc1ccc(N2C(=O)NC(=O)/C(=C\c3cccn3CCOc3ccc(C(C)C)cc3)C2=O)cc1 | -6.6% | u | 4.7% | u | x | x | x | x
CC(C)c1cccc(C(C)C)c1OCCn1ccnc1 | -2.0% | 7.9% | 14.0% | 17.2% | x | x | x | x

Screening data (PubChem BioAssay)
